Reference: PubChem BioAssay (NCI)
Values joined by “and” are separate entries in the source; they are usually repeats but may differ in a detail not shown here. Identical values can stand only once. This is part of a sample that, as a whole, favours compounds with a hit. Of some 79,000 tested, about 15% had one in any assay. Cut-off read from the data, not from the text of the source: active = growth inhibition above about 70%; inactive = the rest. Where a SMILES comes first, the peptide text is derived from it. The star is where a group is joined. Boc = CC(C)(C)OC(=O)*

Tests used:
[1] = NCI Yeast Anticancer Drug Screen. Data for the rad50 strain (AID 155);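 note: 0% = growth of vehicle-only cultures of the same strain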; settings: S. cerevisiae rad50 strain growth inhibition, active compounds read high; at 50.0 µM unless noted
Outline: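 Cells are treated with compound, grown, and their growth is then scored against vehicle-only cultures of the same repair-deficient yeast strain.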

[2] = NCI Yeast Anticancer Drug Screen. Data for the mec2-1 strain (AID 157); settings: S. cerevisiae mec2-1 strain, active compounds read high; at 50.0 µM unless noted
Outline: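 Each compound was tested on mec2-1 yeast, a strain altered in DNA damage repair or cell cycle control. Growth inhibition is reported relative to vehicle.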

[3] = NCI Yeast Anticancer Drug Screen. Data for the sgs1 mgt1 strain (AID 161);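 note: 0% = growth of cultures given vehicle only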; settings: S. cerevisiae sgs1 mgt1 strain, active compounds read high; at 50.0 µM unless noted
Outline: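 Read-out: growth inhibition vs vehicle controls. Cells: mutant yeast strain deficient in DNA damage repair.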

[4] = NCI Yeast Anticancer Drug Screen. Data for the cln2 rad14 strain (AID 165);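 note: 0% = growth equal to vehicle treated cultures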; settings: S. cerevisiae cln2 rad14 strain, active compounds read high; at 50.0 µM unless noted
Outline: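 Test compounds were added to cln2 rad14 yeast cultures; inhibition of growth was then determined by comparison with vehicle treatment.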

[5] = NCI Yeast Anticancer Drug Screen. Data for the bub3 strain (AID 167); settings: S. cerevisiae bub3 mutant strain, active compounds read high; at 50.0 µM unless noted
Outline: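 Part of a panel of yeast mutants defective in DNA damage repair or cell cycle regulation. Each strain is grown with compound, and inhibition is calculated relative to solvent-treated cultures.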

[6] = NCI Yeast Anticancer Drug Screen. Data for the mlh1 rad18 strain (AID 175); settings: S. cerevisiae mlh1 rad18 strain growth inhibition, active compounds read high; at 50.0 µM unless noted
Outline: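 Inhibition values reflect reduced growth of mutant yeast versus vehicle-treated controls following compound exposure; the mutations affect DNA damage repair.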

Measured: growth inhibition

CC1=CC(=C2C=C(C)C(=O)C(C)=C2)C=C(C)C1=O
inactive: [1] 9.85% | [2] -6.65% | [3] 24.4% | [4] -0.25% | [5] 4.25% | [6] 14.2%

C=CCCC(=O)CC(=O)OCc1ccccc1
inactive: [1] -7.2% | [2] -31% | [3] -1.15% | [4] 8.05% | [5] -37% | [6] 16.1%

Cc1ccc(S(=O)(=O)N/N=C/c2ccoc2)cc1
inactive: [1] -32.1% | [2] -8.6% | [3] -17.1% | [4] -3.9% | [5] 4.45% | [6] -14.4%

COC(=O)C(Cc1c[nH]c2ccccc12)NC(=O)C(Cc1c[nH]c2ccccc12)NC(=O)C(Cc1c[nH]c2ccccc12)NC(=O)C(Cc1c[nH]c2ccccc12)NC(=O)C(Cc1c[nH]c2ccccc12)NC(=O)C(Cc1c[nH]c2ccccc12)NC(=O)OC(C)(C)C (centres undefined) (Boc-WWWWWW-OMe; configuration not given here)
inactive: [1] -6.8% | [2] -12.7% | [3] -18.4% | [4] 7.25% | [5] 8.25% | [6] 16.4%

CC(=O)Nc1ccccc1C(C#N)Cc1ccccc1 (centres undefined)
inactive: [1] 13.3% | [2] 5.55% | [3] 14.1% | [4] -32.4% | [5] 1.15% | [6] 8.95%

CC(C)(C1CCC([Si](C2CCCCC2)(C2CCCCC2)C2CCCCC2)CC1)[Si](C1CCCCC1)(C1CCCCC1)C1CCCCC1 (centres undefined)
inactive: [1] 8% | [2] -0.15% | [3] -14.4% | [4] -7.2% | [5] 3.3% | [6] -1.95%

NCCCC(=S)S
inactive: [1] -4.35% | [2] 12.6% | [3] -0.75% | [4] 12.8% | [5] 13.8% | [6] 13.4%

Cc1cc(C)c2ccc(Cl)nc2n1
inactive: [1] -6.75% | [2] 0.55% | [3] -7.35% | [4] 9.35% | [5] -4.35% | [6] 6.1%

C/C=C/C#C/C=C1/C=CC(=O)O1
inactive: [1] -5.95% | [2] -1.35% | [3] -7.2% | [4] 37.1% | [5] 34.2% | [6] 10.1%

Cc1cccc(C(C)C)c1N1C(=O)C(=O)C(c2nc3ccccc3o2)C(=O)C1=O
inactive: [1] -5.85% | [2] 2.15% | [3] 16.1% | [4] 39.1% | [5] 16.5% | [6] 31.2%

Cc1cc(C)nc(NS(=O)(=O)c2ccc(NC(=O)NC(F)(F)F)cc2)n1
inactive: [1] -41% | [2] -30.2% | [3] -63% | [4] 15.8% | [5] 26.9% | [6] -23.9%

O=C1OC2C(O)C(CO)OC2n2c1cc(=O)[nH]c2=O (centres undefined)
inactive: [1] 2.55% | [2] 13.9% | [3] 9.4% | [4] -4.15% | [5] 3.5% | [6] -5.35%

CN(C)c1ccc(/C=C/C(=O)N[C@@H]2C(=O)N3[C@@H]2SC(C)(C)[C@@H]3C(=O)O)cc1
inactive: [1] -10.3% | [2] -10.8% | [3] -11.9% | [4] 6.35% | [5] -12.8% | [6] 12.8%

C=CCNC(=S)N/C=C(\C#N)C(N)=O
inactive: [1] -24.4% | [2] -40.3% | [3] -27.2% | [4] -7.15% | [5] -12.6% | [6] -41.5%

O=C1NC(=S)N/C1=C\c1ccc(Cl)cc1
inactive: [1] -5.75% | [2] -4.8% | [3] 15% | [4] -5.9% | [5] -9.3% | [6] -39.7%

NC(=O)NCCCC(N)C(=O)O (centres undefined)
inactive: [1] 7.7% and -23.9% | [2] -16.2% and -16.6% | [3] -5.85% and -13.1% | [4] -2.4% and 2.9% | [5] 9.45% and -39.5% | [6] -10.4% and -14.9%

O=C(Nc1ccc2c(c1)Cc1c(F)cccc1-2)C(F)(F)F
inactive: [1] -4.8% | [2] -16.4% | [3] -3.95% | [4] -7.95% | [5] 9.45% | [6] 11.2%

COc1ccccc1N=C(N)N/N=C/c1c[nH]c2ccccc12
inactive: [1] 0.25% | [2] -8.85% | [3] -9.6% | [4] 17% | [5] 1.45% | [6] 15.2%

Cc1cc2nncn2c2ccccc12
inactive: [1] 9.15% | [2] -3.55% | [3] -2.9% | [4] -12.3% | [5] 1.2% | [6] 11.2%
